PubChem BioAssay AID1159580 (chemical genetic matrix, 2015)
About 2,000 (36%) of roughly 5,500 compounds were called active. About 18% were inconclusive and are not listed. No stated cut-off is given here; in the data, active means normalized growth mostly below about 0.91 (no sharp cut-off); inconclusive means no clear call, values can overlap the other calls; inactive means mostly above about 0.92. This is one part of the list.

Assay: chemical genetic growth profiling, strain panel (AID 1159580);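 further: tested at 20 µM; growth read once vehicle control cultures reached saturation at 30 °C; 1 = growth at the plate median or of vehicle wells; lower values mean less growth of the strain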
Conditions: growth OD

Measured: normalized growth

COc1cc(O)c2c(c1)C(=O)c1cc(C)cc(O)c1C2=O
inactive: S. cerevisiae deletion strains, locus YJR075W, strain HOC1, active compounds read low 1 | S. cerevisiae deletion strains, locus YKL009W, strain mrt4, active compounds read low 0.921 | S. cerevisiae deletion strains, locus YKL068W, active compounds read low 1.01 | S. cerevisiae deletion strains, locus YKL085W, strain MDH1 (second series), active compounds read low 0.98 | S. cerevisiae deletion strains, locus YKL085W, strain MDH1, active compounds read low 0.98 | S. cerevisiae deletion strains, locus YKL160W, strain elf1, active compounds read low 0.997 | S. cerevisiae deletion strains, locus YKL190W, strain CNB1, active compounds read low 1.02 | S. cerevisiae deletion strains, locus YKR001C, strain vps1, active compounds read low 1.02 | S. cerevisiae deletion strains, locus YKR026C, strain gcn3, active compounds read low 0.997 | S. cerevisiae deletion strains, locus YKR091W, strain srl3, active compounds read low 0.981 | S. cerevisiae deletion strains, locus YLL001W, strain dnm1, active compounds read low 0.994 | S. cerevisiae deletion strains, locus YLL026W, active compounds read low 0.995 | S. cerevisiae deletion strains, locus YLL041C, strain sdh2, active compounds read low 0.988 | S. cerevisiae deletion strains, locus YLR027C, strain aat2, active compounds read low 0.986 | S. cerevisiae deletion strains, locus YLR039C, strain RIC1, active compounds read low 0.846 | S. cerevisiae deletion strains, locus YLR058C, strain SHM2, active compounds read low 1 | S. cerevisiae deletion strains, locus YLR102C, strain apc9, active compounds read low 0.997 | S. cerevisiae deletion strains, locus YLR113W, strain HOG1, active compounds read low 0.979 | S. cerevisiae deletion strains, locus YLR221C, strain rsa3, active compounds read low 0.995 | S. cerevisiae deletion strains, locus YLR258W, strain gsy2, active compounds read low 0.978 | S. cerevisiae deletion strains, locus YLR262C, strain YPT6, active compounds read low 0.884 | S. cerevisiae deletion strains, locus YLR268W, strain sec22, active compounds read low 0.924 | S. cerevisiae deletion strains, locus YLR320W, strain mms22, active compounds read low 0.962 | S. cerevisiae deletion strains, locus YLR330W, strain CHS5, active compounds read low 1.01 | S. cerevisiae deletion strains, locus YLR342W, strain FKS1 (second series), active compounds read low 1.02 | S. cerevisiae deletion strains, locus YLR342W, strain FKS1, active compounds read low 0.994 | S. cerevisiae deletion strains, locus YLR357W, strain rsc2, active compounds read low 0.945 | S. cerevisiae deletion strains, locus YLR370C, strain arc18, active compounds read low 0.986 | S. cerevisiae deletion strains, locus YLR371W, strain rom2, active compounds read low 1 | S. cerevisiae deletion strains, locus YLR384C, strain iki3, active compounds read low 0.977 | S. cerevisiae deletion strains, locus YLR418C, strain cdc73, active compounds read low 1 | S. cerevisiae deletion strains, locus YML016C, strain PPZ1, active compounds read low 1.01 | S. cerevisiae deletion strains, locus YML120C, strain ndi1, active compounds read low 1 | S. cerevisiae deletion strains, locus YML124C, strain tub3, active compounds read low 1 | S. cerevisiae deletion strains, locus YMR058W, strain fet3, active compounds read low 1.01 | S. cerevisiae deletion strains, locus YMR078C, strain ctf18, active compounds read low 0.982 | S. cerevisiae deletion strains, locus YMR125W, strain sto1, active compounds read low 0.995 | S. cerevisiae deletion strains, locus YMR129W, active compounds read low 0.992 | S. cerevisiae deletion strains, locus YMR205C, strain PFK2, active compounds read low 0.97 | S. cerevisiae deletion strains, locus YMR223W, strain ubp8, active compounds read low 0.974 | S. cerevisiae deletion strains, locus YMR231W, strain pep5, active compounds read low 0.979 | S. cerevisiae deletion strains, locus YMR263W, strain SAP30, active compounds read low 1.01 | S. cerevisiae deletion strains, locus YMR307W, strain GAS1, active compounds read low 0.931 | S. cerevisiae deletion strains, locus YNL067W, strain RPL9B, active compounds read low 0.989 | S. cerevisiae deletion strains, locus YNL071W, strain lat1, active compounds read low 0.998 | S. cerevisiae deletion strains, locus YNL128W, strain TEP1, active compounds read low 1.02 | S. cerevisiae deletion strains, locus YNL153C, strain GIM3, active compounds read low 1 | S. cerevisiae deletion strains, locus YNL183C, strain NPR1, active compounds read low 0.99 | S. cerevisiae deletion strains, locus YNL209W, strain ssb2, active compounds read low 0.985 | S. cerevisiae deletion strains, locus YNL233W, strain BNI4, active compounds read low 0.986 | S. cerevisiae deletion strains, locus YNL248C, strain rpa49, active compounds read low 0.987 | S. cerevisiae deletion strains, locus YNL271C, strain bni1, active compounds read low 0.996 | S. cerevisiae deletion strains, locus YNL298W, strain CLA4, active compounds read low 0.91 | S. cerevisiae deletion strains, locus YNL322C, strain KRE1 (second series), active compounds read low 0.974 | S. cerevisiae deletion strains, locus YNL322C, strain KRE1, active compounds read low 1.01 | S. cerevisiae deletion strains, locus YNR049C, strain mso1, active compounds read low 0.987 | S. cerevisiae deletion strains, locus YNR052C, strain pop2, active compounds read low 0.992 | S. cerevisiae deletion strains, locus YOL006C, strain TOP1, active compounds read low 0.775 | S. cerevisiae deletion strains, locus YOL012C, strain htz1 1.44 | S. cerevisiae deletion strains, locus YOL147C, strain pex11, active compounds read low 1.02 | S. cerevisiae deletion strains, locus YOR001W, strain rrp6, active compounds read low 1.01 | S. cerevisiae deletion strains, locus YOR061W, strain CKA2, active compounds read low 1 | S. cerevisiae deletion strains, locus YOR070C, strain gyp1, active compounds read low 0.979 | S. cerevisiae deletion strains, locus YOR080W, strain dia2, active compounds read low 0.978 | S. cerevisiae deletion strains, locus YOR083W, strain WHI5, active compounds read low 0.984 | S. cerevisiae deletion strains, locus YOR106W, strain vam3, active compounds read low 0.991 | S. cerevisiae deletion strains, locus YOR136W, strain idh2, active compounds read low 0.997 | S. cerevisiae deletion strains, locus YOR144C, strain elg1, active compounds read low 1 | S. cerevisiae deletion strains, locus YOR184W, strain ser1, active compounds read low 0.971 | S. cerevisiae deletion strains, locus YOR231W, strain MKK1, active compounds read low 1.02 | S. cerevisiae deletion strains, locus YOR265W, strain rbl2, active compounds read low 0.983 | S. cerevisiae deletion strains, locus YOR270C, strain vph1, active compounds read low 0.978 | S. cerevisiae deletion strains, locus YOR290C, strain snf2, active compounds read low 0.93 | S. cerevisiae deletion strains, locus YOR316C, strain cot1, active compounds read low 1 | S. cerevisiae deletion strains, locus YPL051W, strain arl3, active compounds read low 0.939 | S. cerevisiae deletion strains, locus YPL055C, strain LGE1, active compounds read low 0.999 | S. cerevisiae deletion strains, locus YPL078C, strain atp4, active compounds read low 1 | S. cerevisiae deletion strains, locus YPL106C, strain sse1, active compounds read low 0.973 | S. cerevisiae deletion strains, locus YPL240C, strain hsp82, active compounds read low 0.98 | S. cerevisiae deletion strains, locus YPL256C, strain CLN2, active compounds read low 1.03 | S. cerevisiae deletion strains, locus YPR119W, strain clb2, active compounds read low 0.984 | S. cerevisiae deletion strains, locus YPR141C, strain kar3, active compounds read low 1.01 | S. cerevisiae deletion strains, locus YPR163C, strain tif3, active compounds read low 0.949 | S. cerevisiae deletion strains, locus YPR167C, strain met16, active compounds read low 0.999 | S. cerevisiae deletion strains, strain wtn01, active compounds read low 0.995 | S. cerevisiae strains, strain wild type, active compounds read low 1.01
active: S. cerevisiae deletion strains, locus YLR262C, strain YPT6 (second series), active compounds read low 0.845 | S. cerevisiae deletion strains, locus YML032C, strain rad52, active compounds read low 0.812 | S. cerevisiae deletion strains, locus YNL250W, strain rad50, active compounds read low 0.834 | S. cerevisiae deletion strains, locus YNL307C, strain MCK1, active compounds read low 0.862 | S. cerevisiae deletion strains, locus YOR069W, strain VPS5, active compounds read low 1.12 [resistant]
